A selection: hits, their analogues and other compounds. The true share with any hit is near 21%.
Pf growth 48h = inhibits P. falciparum growth in the first generation, 48 h; Potency, µM (highest dose often 28.7 µM), for inactives: at the highest dose activity change, negative = inhibition, usual class: inhibitors; P. falciparum luciferase growth in erythrocytes, 48 h; 5.9% of 310,000 active; further: potency means the concentration at half of the fitted maximal effect; on the % scale 0 is the no-effect control and ±100 the full control effect
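Luciferase-expressing parasites in RBCs, 2% Hct / 0.1% parasitemia final; RPMI 1640 + 0.5% Albumax; 37 C, 5% CO2, one generation; luminescence read-out, lower signal = inhibition.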
NS1 inh = blocks influenza NS1 protein function; Potency, µM (doses to about 46.1 µM), for the others: top-dose activity, positive = more growth; 0.4% of 270,000 active; calls by dose curve; further: potency means the concentration at half of the fitted maximal effect; actives are rising curves; nearly all actives have a fitted effect of over 50% in size
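OD600 was taken as the measure of yeast growth restored by compound in an NS1-expressing S. cerevisiae strain. Cells had been washed out of glucose medium and diluted 1:100 into galactose -URA medium, pH 6.0.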
Sm TGR block = inhibitors of Schistosoma mansoni thioredoxin glutathione reductase; AID 485364; Q962Y6; purified TGR, DTNB reduction, TNB absorbance 405 nm; Potency, µM (series often up to 114 µM), for the others: top-dose activity change, negative = inhibition, hits mostly inhibitors; 3% of 360,000 active; further: potency means the concentration at half of the fitted maximal effect; on the % scale 0 is the no-effect control and ±100 the full control effect; nearly all actives have a fitted effect of over 60% in size
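First, TGR (20 nM dispensed) and NADPH were mixed with compound. Second, a 15 min room-temperature incubation followed. Third, further NADPH and then DTNB were added to start the reaction. Finally, TNB absorbance was monitored kinetically.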
CHX counter = counter-screen hit for Shiga toxin inhibitors, cycloheximide; cell reporter, cycloheximide protein synthesis inhibition counterscreen; max response, %; 12% of 300,000 active; AID 2314; in the data active means max response mostly above about 13%, no sharp cut-off; inactive means mostly below about 14%; further: read at 38.3 µM for the half of the compounds with a filed dose; 0% is about no effect
Pf growth 96h = inhibits malaria parasite growth, 96 h | P. falciparum luciferase reporter growth, 96 h | Potency, µM (top dose mostly 28.7 µM), without a hit: top-dose activity change, negative = inhibition, actives largely listed as inhibitors | 6.9% of 320,000 active | AID 504834; further: potency means the concentration at half of the fitted maximal effect; on the % scale 0 is the no-effect control and ±100 the full control effect
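Plates of compound plus infected erythrocytes (2% hematocrit, 0.05% parasitemia final) incubate 96 hours, 37 C, 5% CO2. Detection reagent added; reduced luminescence from the parasites' luciferase reporter flags inhibition.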
Shiga inhibitor = blocks Shiga toxin action in Vero cells | 9.2% of 290,000 active | AID 2315 | Vero cells, Shiga toxin protein synthesis inhibition reporter | inhibition, % at 38.7 µM; in the data active means inhibition mostly above about 28%, no sharp cut-off; inactive means mostly below about 43%; further: 0% is about no effect
Starred values were filed as active, the others as inactive; ? = inconclusive; nt = no result shown; + = active, no number; ! = not active in a repeat; [ ] = remark or other dose. Unless noted, the call rests on the fitted dose curve; in most records, active means well fitted curve in the direction sought with a large enough effect; inconclusive means small, poorly fitted or top-dose-only effect, or another doubt; inactive means no such curve, though single readings can be large; an effect the other way counts as inactive or inconclusive.

SMILES	Pf growth 48h	NS1 inh	Sm TGR block	CHX counter	Pf growth 96h	Shiga inhibitor
CC(CNC(=O)c1ccc2nc(CCc3ccccc3)oc2c1)c1ccccc1 (centres undefined)	nt	nt	-2.2%	nt	nt	nt
CN1CCN(P(=O)(c2ccccc2)c2nc3ccccc3s2)CC1 (centres undefined)	1.4%	-1.6%	-26.1%	-0.6	13.1µM*	0.4
Brc1ccc(CSc2nnc(-c3cccnc3)o2)cc1	48.1%	-30.1%	9.0%	-2.1	-11.2%	6.8
Cc1cc(C)nc(SCc2ccc(Br)cc2)n1	?	-42.3%	6.2%	4.1	?	nt
CCOC(=O)C1Nc2ccc(Br)cc2C2C=CCC12 (centres undefined)	?	12.5%	28.2µM*	-2.3	13.1µM*	-19.1
COc1ccc(NC(=O)C(=O)NCCc2csc(-c3ccc(Cl)cc3)n2)cc1OC	nt	nt	5.2%	nt	nt	nt
NC[C@@H]1O[C@@H](O[C@H]2[C@H](O)[C@@H](O[C@@H]3O[C@@H](CO)[C@H](O)[C@@H](N)[C@@H]3O)[C@H](N)C[C@@H]2N)[C@@H](O)[C@H](O)[C@H]1O	nt	nt	nt	-3.7	nt	-3.4
c1ccc2sc(SN3CCOCC3)nc2c1	2.8%	-68.1%	?	7.6	-20.6%	18.8
Cc1ccc(CS(=O)(=O)c2ncc(Cl)c(C(=O)Nc3nc4ccc(F)cc4s3)n2)cc1	nt	nt	-9.5%	nt	nt	nt
NC(c1ccccc1)c1ccncc1 (centres undefined)	4.8%	-10.0%	11.5%	1.2	-19.1%	-4.8
O=C(/C=C\Nc1ccc2c(c1)OCO2)c1ccc2c(c1)OCO2	106.2%	-5.4%	nt	29.2*	23.7%	94.6*
CCCN(Cc1nnc(-c2cccs2)o1)C(=O)CN1C(=O)NC2(CCC(C)CC2)C1=O (centres undefined)	2.9%	nt	-4.2%	nt	-16.5%	nt
CCc1nn(CC(=O)NCCc2ccc(OC)c(OC)c2)c(=O)c2cc3occc3n12	nt	nt	-7.4%	nt	nt	nt
Cc1cc(=O)oc2cc(OCC(=O)NCCCN3CCCC3=O)c(Cl)cc12	-4.9%	-8.6%	79.4µM*	-4.6	?	-2.6
O=P(c1ccccc1)(c1nc2ccccc2s1)N1CCOCC1 (centres undefined)	-11.4%	-0.1%	50.1µM*	-5.0	nt	-23.5
Cc1ccc(-c2nnc(-c3ccccc3Br)o2)cc1	204.8%	-25.8%	-16.2%	37.6*	38.7%	nt
Brc1ccc(-c2nnc(-c3ccccc3Br)o2)cc1	128.1%	5.8%	4.4%	81.6*	159.5%	92.5*
COc1ccc(NC(=O)COC(=O)c2ccc3c(c2)OCCO3)cc1OC	5.4%	nt	7.3%	nt	-16.6%	nt
COc1ccc(N/C=C/C(=O)c2ccc3c(c2)OCO3)cc1OC	60.9%	-36.3%	-29.5%	67.1*	?	61.4*
O=C(CCN1CCCCC1)c1csc2ccccc12	nt	-16.7%	nt	nt	nt	nt
Cc1cc(C)n(C(=O)CCC2COc3ccccc3O2)n1 (centres undefined)	33.9%	-7.4%	-3.4%	10.6*	?	35.3
Cc1ccc2c3c([nH]c2c1C)-c1nonc1CC3	244.7%	2.7%	-22.1%	20.1*	-31.0%	43.9*
Cn1c(SCc2ccccc2Cl)nc(=O)c2c1NC(=O)CC2c1cc(F)ccc1F (centres undefined)	nt	nt	0.8%	nt	nt	nt
Cc1c(C)c2ccc(OS(C)(=O)=O)c(C)c2oc1=O	-16.0%	-6.0%	-3.0%	13.8	85.4%	10.2
CSc1nnc(NC(=O)c2nc(S(=O)(=O)Cc3ccccc3)ncc2Cl)s1	-7.2%	13.8%	12.6µM*	53.8*	-24.6%	68.0*
SMILES	Pf growth 48h	NS1 inh	Sm TGR block	CHX counter	Pf growth 96h	Shiga inhibitor
Cc1cc(C=C(C#N)C#N)ccc1N1CCCC1	5.9%	-4.1%	nt	-1.5	?	19.4
Cc1c(Cl)c(S(N)(=O)=O)cc(S(N)(=O)=O)c1NC(=O)c1ccc(Cl)cc1	nt	-2.8%	nt	nt	nt	nt
O=C(CC1COc2ccccc2O1)NC1CCCCC1 (centres undefined)	36.0%	-10.5%	9.0%	10.0	1.8%	24.2
CCc1cccc(NC(=O)C2CCCC2)c1	15.9%	-9.7%[9.22 µM]	1.5%	-1.7	96.7%	8.5
CCOC(=O)C1=C(C)NC(=O)NC1c1c(OCC(=O)N2CCCCC2)ccc2ccccc12 (centres undefined)	11.7µM*	5.1%	-1.4%	-7.3	25.3%[5.75 µM]	-1.5
Cc1cc(OCC(=O)NCCCN2CCCC2=O)c2c(C)cc(=O)oc2c1	-29.1%	9.3%	2.5%	-1.1	?	-7.5
O=C(O)C1Nc2c(Cl)cc(Cl)cc2C2C=CCC12 (centres undefined)	14.4%	10.3%	?	-3.4	?	-15.5
CCOc1ccc(NC(=O)CC2C(=O)N(c3ccccc3)C(=O)N2CCc2sccc2C)cc1 (centres undefined)	nt	nt	-1.8%	nt	nt	nt
O=C(NCC1CCCO1)c1ccccn1 (centres undefined)	-8.9%	5.8%	-5.3%	-2.1	-24.4%	12.3
CC(C)C(=O)NC(Nc1cccc([N+](=O)[O-])c1)C(Cl)(Cl)Cl (centres undefined)	1.85µM*	2.3%	nt	-0.9	22.7%	-10.5
Cc1nc(N(CCO)C2CCCCC2)c2nnn(Cc3ccccc3)c2n1	?	-30.1%	1.2%	2.9	54.3%	10.2
COC(=O)C1C(c2ccccc2)C(C(=O)OCc2ccco2)C1c1ccccc1 (centres undefined)	10.4µM*	-35.6%	?	72.1*	-4.3%	124.6*
O=C(O)C1C(c2ccccc2)C(C(=O)OCc2ccco2)C1c1ccccc1 (centres undefined)	-7.0%	-0.3%	?	-0.9	-6.8%	-3.2
Cc1ccc2c(c1)sc1ncc(NC(=O)c3ccc(F)cc3)c(=O)n12	25.2%	nt	-2.5%	12.3	175.7%	39.1
O=C(O)c1ccc(C(=O)c2ccccc2)c(C(=O)O)c1	nt	5.6%	nt	nt	nt	nt
O=C(CCC1COc2ccccc2O1)NC1CCCCC1 (centres undefined)	nt	-8.3%	3.6%	35.8*	119.4%	27.3
c1ccc(NC(c2ccccc2)c2ccncc2)cc1 (centres undefined)	9.28µM*	-5.0%	?	1.9	79.8%	24.2
O=C(O)C1Nc2ccc(Br)cc2C2C=CCC12 (centres undefined)	1.5%	25.2%	0.891µM*	-1.4	40.2%	-9.1
CCCCNC(=O)C1c2ccccc2Oc2ccccc21	19.7%	4.3%	6.5%[57.1 µM]	-1.4	88.6%	-6.4
N#CC(C#N)=Cc1ccc(O)cc1	nt	nt	nt	19.8	nt	+!
Cc1ccc(-c2nnc(/C=C/c3ccccc3)o2)cc1	111.8%	-23.5%	2.2%	50.2*	37.1%	147.5*
Cc1ccc(C)n1CCN1CCN(S(=O)(=O)c2ccc(F)cc2F)CC1	?	1.3%	?	-3.5	13.1µM*	-7.5
O=C(NCc1ccco1)C1c2ccccc2Oc2ccccc21	?	4.0%	39.8µM*	5.6	1.7%	36.5
Cc1nc2cc(-c3ccccc3)ccc2o1	nt	-12.6%	7.9%[11.4 µM]	32.4*	17.8%	86.2*
CCn1cc(C(=O)N2CCN(c3ccccc3)CC2)c(=O)c2cc(S(=O)(=O)N3CCCC3)ccc21	nt	nt	-2.2%	nt	nt	nt

Assay outcomes deposited in PubChem by National Center for Advancing Translational Sciences (NCATS).
